Measured values as given in PubChem BioAssay.
Unmarked numbers belong to inactive results. Calls of active or inactive are those of the source. Cut-off read from the data, not from the text of the source, unless noted: active = inhibition above about 44%; inactive = the rest.

How the values were obtained:
[1] = StAR promoter reporter inhibitors, counter-screen for LRH-1 inverse agonist project, cell-based, luminescence, high throughput (AID 651611; in the data active = inhibition above about 28%); conditions: StAR promoter luciferase reporter counterscreen, at 3.6 µM, active compounds read high
[2] = target: Nuclear receptor subfamily 5 group A member 2 (Homo sapiens) (UniProt O00482); experiment: NR5A2 activity suppression in reporter cells – cell-based, luminescence, confirmation (AID 651613; in the data active = inhibition above about 42%;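 note: HEK293T cells co-transfected with LRH-1 and StAR promoter luciferase reporter; 0% = vehicle wells and 100% = parental cells lacking receptor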); conditions: cell-based LRH-1 luciferase reporter, inverse agonism; at 3.6 µM; active compounds read high
Nuclear receptor subfamily 5 group A member 2 (Homo sapiens), sequence (O00482 whole entry, looked up): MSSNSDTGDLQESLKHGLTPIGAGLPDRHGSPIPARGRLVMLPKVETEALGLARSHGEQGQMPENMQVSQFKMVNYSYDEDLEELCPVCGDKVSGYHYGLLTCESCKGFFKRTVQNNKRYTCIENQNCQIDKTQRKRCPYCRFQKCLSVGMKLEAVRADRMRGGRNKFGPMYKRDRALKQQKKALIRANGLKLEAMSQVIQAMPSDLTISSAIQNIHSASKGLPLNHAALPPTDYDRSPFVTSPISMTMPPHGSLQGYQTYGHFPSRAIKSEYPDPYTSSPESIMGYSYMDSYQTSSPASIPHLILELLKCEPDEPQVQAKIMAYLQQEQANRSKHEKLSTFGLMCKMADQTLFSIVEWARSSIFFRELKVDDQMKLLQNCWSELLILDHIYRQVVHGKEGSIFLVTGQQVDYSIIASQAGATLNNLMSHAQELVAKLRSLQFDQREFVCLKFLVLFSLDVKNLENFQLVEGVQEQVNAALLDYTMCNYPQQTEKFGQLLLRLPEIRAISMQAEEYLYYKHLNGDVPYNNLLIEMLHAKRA

[3] = target: Steroidogenic factor 1 (Homo sapiens) (UniProt Q13285); experiment: inverse agonism at SF1 nuclear receptor – cell-based, luminescence, high throughput, counter-screen for LRH-1 inverse agonist project (AID 651614); conditions: cell-based SF1 luciferase reporter, at 3.6 µM, active compounds read high;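 note: cells cotransfected with StAR promoter reporter and SF1 expression vector; 0% = vehicle on cells with receptor and 100% = vehicle on cells lacking receptor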
Steroidogenic factor 1 (Homo sapiens), sequence (Q13285 whole entry, looked up, the tested form may be a part): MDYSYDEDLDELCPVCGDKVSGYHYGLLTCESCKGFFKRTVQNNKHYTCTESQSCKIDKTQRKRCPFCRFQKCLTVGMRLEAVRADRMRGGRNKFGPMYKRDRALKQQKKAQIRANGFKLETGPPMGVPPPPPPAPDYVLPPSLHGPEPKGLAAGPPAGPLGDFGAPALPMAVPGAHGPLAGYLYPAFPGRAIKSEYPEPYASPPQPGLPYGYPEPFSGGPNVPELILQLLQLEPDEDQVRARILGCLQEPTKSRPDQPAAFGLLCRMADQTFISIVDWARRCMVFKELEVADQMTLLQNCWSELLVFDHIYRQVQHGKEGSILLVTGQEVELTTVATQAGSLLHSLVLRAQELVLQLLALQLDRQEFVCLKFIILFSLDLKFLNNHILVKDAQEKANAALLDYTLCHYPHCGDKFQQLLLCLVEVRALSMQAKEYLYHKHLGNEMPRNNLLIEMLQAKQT

[4] = compounds suppressing VP16-driven luciferase signal – cell-based, luminescence, high throughput, counter-screen for LRH-1 inverse agonist project (AID 651615; in the data active = inhibition above about 33%); conditions: Gal4-VP16 luciferase reporter cells, at 3.6 µM, active compounds read high

SMILES | inhibition [1] | inhibition [2] | inhibition [3] | inhibition [4]
O=C(Nc1ccc(N2CCN(C(=O)c3ccc(Cl)cc3)CC2)cc1)c1ccc([N+](=O)[O-])o1 | 24.9% | 51.9% (active) | 66.2% (active) | 1.04%
O=C(CCl)Nc1ccc2c(c1)OCO2 | 37.1% (active) | 60.3% (active) | 62.4% (active) | -14.7%
Cc1cc(/C=N/n2cnnc2)c(C)n1-c1ccc(OCc2ccc(Cl)cc2)cc1 | -11% | 27.8% | 48.3% (active) | 31.2% (active)
CCN(CC)c1ccc(NC(=O)CSc2nnc(N)s2)cc1C | -2.14% | 57.1% (active) | 51.4% (active) | -4.26%
C#Cc1cc(N2CCN(C(=O)c3ccoc3)CC2)n2nc(-c3cccc(Cl)c3)cc2n1 | 49% (active) | 55.6% (active) | 62.4% (active) | 23.7%
CCC(c1nnnn1-c1c(C)cccc1C)N1CCN(c2ccc(C(F)(F)F)cc2[N+](=O)[O-])CC1 (configuration not stated) | 7.27% | 18.6% | 5.25% | 10%
O=C(NCc1ccco1)c1nn(-c2ccccc2)c(=O)c2ccccc12 | 19.6% | 57% (active) | 53.4% (active) | -14.1%
CC(=O)Nc1ccc(NC(=O)CSc2nc(N)c(NC(=O)c3ccco3)c(=O)[nH]2)cc1 | 13.1% | 51.4% (active) | 48.4% (active) | -7.2%
O=C(CCl)N(c1ccc(Cl)cc1)c1c[nH]c2ccccc12 | 25.4% | 67.1% (active) | 58% (active) | 30.4%
O=C(c1ccc(Cl)cc1)N1CCCCC(Cl)C1=O (configuration not stated) | 20.5% | 56.1% (active) | 57.2% (active) | 1.69%
COc1ccc(OC)c(C2C3=C(COC3=O)Nc3cc4c(cc32)OCO4)c1 (configuration not stated) | 57.4% (active) | 27.6% | 41.7% | 27.9%
CCOc1ccc(NC(=O)CSc2nccn(-c3ccc4c(c3)OCCO4)c2=O)cc1 | -5.61% | 55% (active) | 60.7% (active) | -10.1%
O=NN(CCc1ccncc1)c1ccc(OCc2ccccc2)cc1 | 3.58% | 73.2% (active) | 66.6% (active) | 50.5% (active)
CC12CCC(=O)N1c1c(sc3nc(N4CCOCC4)c4c(c13)CCCC4)C(=O)N2 (configuration not stated) | 11.1% | 63.7% (active) | 53.7% (active) | -1.67%
Cc1nnsc1S(=O)c1ccc(Br)cc1 (configuration not stated) | 4.11% | 45.4% (active) | 44.9% (active) | 3.37%
O=Cc1ccc(N2CCCCCC2)cc1 | 3.14% | 57.1% (active) | 56% (active) | -13.3%
O=C(COC(=O)c1ccc(=O)n(Cc2ccccc2)n1)Nc1ccc2c(c1)OCCO2 | 11.8% | 51.1% (active) | 43.7% (active) | -13.9%
CN(C)c1ccc(C=c2c3ccccc3n3c2cc(-c2ccc(Cl)cc2)[n+]3C)cc1 | 5.51% | 102% (active) | 69% (active) | 86.3% (active)
Cc1cc(NCCCCCCCNc2cc(C)nc3cc([N+](=O)[O-])ccc23)c2ccc([N+](=O)[O-])cc2n1 | -0.67% | 26.2% | 40.3% | 39.7% (active)
CC1(C(=O)NCc2ccco2)Cc2c(-c3cccc(C(N)=O)c3)ccnc2O1 (configuration not stated) | 49.6% (active) | 57.9% (active) | 59.3% (active) | -9.28%
Cn1c(CN2CCN(c3cccc(Cl)c3)CC2)nc2ccccc21 | -11.3% | 23.1% | 36.9% | -12.9%
Cc1ccc(C)c(NC(=O)CSc2nnc(CCNC(=O)OC(C)(C)C)o2)c1 | 20.9% | 59.2% (active) | 59.8% (active) | -2.78%
S=C(NCc1ccccc1)Nc1ccncc1 | 9.38% | 37% | 47.3% (active) | 13.1%
CC(CCc1ccccc1)NC(=O)COc1ccc(S(=O)(=O)N2CCOCC2)cc1[N+](=O)[O-] (configuration not stated) | -7.62% | 35.2% | 31.7% | 24.5%
Cc1ccccc1OCC(=O)N/N=C/c1ccc([N+](=O)[O-])o1 | 18.6% | 57.5% (active) | 60% (active) | 9.63%
Nc1ccc(Br)c2cccnc12 | 3.69% | 26.2% | 24.8% | -9.28%
Cc1ccc(CC(=O)Nc2ccncc2)cc1 | 7.72% | 64.3% (active) | 64.9% (active) | 40.5% (active)

SMILES | inhibition [1] | inhibition [2] | inhibition [3] | inhibition [4]
COC(=O)c1ccc(NC(=O)COc2cccc(-n3cnnn3)c2)cc1 | -5.38% | 41.3% (active) | 32.5% | -9.98%
CC(NC(=O)c1ccc([N+](=O)[O-])o1)C1CC2CCC1C2 (configuration not stated) | 3.5% | 49.1% (active) | 44.2% (active) | 10.8%
O=C(COc1ccc(F)c(Cl)c1)Nc1ccc(N2CCOCC2)cc1 | 3.59% | 36% | 39% | 3.92%
O=C(NCc1cccc(C(F)(F)F)c1)c1cccc(Cl)c1Cl | 7.41% | 46.9% (active) | 48% (active) | 11.8%
Cc1onc(-c2cccc(Cl)c2Cl)c1C(=O)O/N=C(\N)c1ccc([N+](=O)[O-])o1 | 11.8% | 69.7% (active) | 67.3% (active) | -4.83%
O=C(Cn1ncc2c([nH]c3ccccc32)c1=O)Nc1ccc(CN2CCCCC2)cc1 | 5.26% | 60.9% (active) | 62.4% (active) | -4.27%
O=C(CSc1nc2[nH]ncc2c(=O)n1-c1ccccc1)c1ccc2c(c1)OCCO2 | 0.39% | 38.2% | 32.6% | -16.1%
COc1ccc(CCNC(=O)COC(=O)C23CC4CC(CC(Br)(C4)C2)C3)cc1 | 4.42% | 53.8% (active) | 53.9% (active) | 4.71%
COc1cc(NC(=O)CN2C(=O)NC(c3ccccc3)(c3ccccc3)C2=O)c(C)cc1[N+](=O)[O-] | 24.1% | 46% (active) | 35.3% | 9.47%
O=C(COc1ccc2ccc(=O)oc2c1)Nc1ccc(N2CCOCC2)cc1 | 13.3% | 57.3% (active) | 45.5% (active) | -5.4%
O=C(COC(=O)Cc1ccccc1[N+](=O)[O-])NCc1ccc(Cl)cc1 | 11.3% | 37.2% | 34.4% | -5.74%
COc1cc(CSc2nnnn2-c2ccc(C)cc2)cc(OC)c1OC | 24.4% | 53.3% (active) | 61.1% (active) | 44.8% (active)
O=C(NCc1cccnc1)c1ccc(NC(=O)c2ccc(Br)cc2)cc1 | 70.9% (active) | 75.9% (active) | 91.9% (active) | 18.5%
O=C(Nc1ccc2oc(-c3ccncc3)nc2c1)c1ccc([N+](=O)[O-])o1 | 34.1% (active) | 63.7% (active) | 66.2% (active) | -13.7%
O=C(C[n+]1ccc(Cc2ccccc2)cc1)Nc1ccc([N+](=O)[O-])cc1Cl | 5.98% | 54.7% (active) | 45.6% (active) | 5.52%
Cn1c(=O)oc2cc(NC(=O)CCl)ccc21 | 51.8% (active) | 61.6% (active) | 71.3% (active) | -65.2%
O=C(Nc1ccc(S(=O)(=O)N2CCOCC2)cc1)c1cccc([N+](=O)[O-])c1 | -6.54% | 56.9% (active) | 50.2% (active) | -5.35%
COc1cc(N)c2ncccc2c1Br | 16.6% | 17.8% | 26.6% | -4.59%
c1cnn(-c2nc(N3CCOCC3)nc(N3CCOCC3)n2)c1 | 29.5% (active) | 63.6% (active) | 48.2% (active) | 20.2%
COc1ccc(C(=O)C(C)Oc2cccc(NC(=O)c3cccc([N+](=O)[O-])c3)c2)cc1 (configuration not stated) | 1.27% | 35.4% | 44.1% (active) | -5.28%
CCN(CC)C1Oc2cc3c(cc2C(c2cc(OC)c(OC)c(OC)c2)C1C)OCO3 (configuration not stated) | 31.5% (active) | 18.4% | 29.8% | 25.9%
Cc1cccc(OCC(=O)Nc2ccncc2)c1C | 6.9% | 60% (active) | 61.9% (active) | 36.1% (active)
COc1ccc(N2CCN(C(=O)CSc3nnc(-c4cc5ccccc5cc4O)n3C)CC2)cc1 | 19.8% | 59% (active) | 58.3% (active) | 13.6%
CCCCNC(=O)COC(=O)c1c2c(nc3ccccc13)/C(=C/c1cccs1)CC2 | 11.2% | 58% (active) | 26.4% | 37.3% (active)
Cc1c(C(C)C)c(=O)n(-c2ccc(S(=O)(=O)NC3CCCCC3)cc2)n1C | 23.7% | 60.6% (active) | 62.1% (active) | 47.9% (active)
CC(NC(=O)c1ccco1)C(c1cccs1)N1CCN(c2ccccc2F)CC1 (configuration not stated) | 3.57% | 49.3% (active) | 42.6% | 13%
